# Results: PubChem BioAssay (EPA / NIEHS)
# Records with an inconclusive call do not appear. Activity calls are given as the source filed them. How the source made its calls: active means hit-call score of the fitted dose curve at least 0.9, where 1 is the maximum; inconclusive means response in the unintended direction; inactive means score below 0.9.
# Target: human Serotonin, 5-Hydroxytryptamine Receptor 7 (5HT7), HTR7 (gene 3363) (UniProt P34969)
# Assay: NVS_GPCR_h5HT7: NovaScreen (NVS) G Protein-Coupled Receptor Assay for human Serotonin, 5-Hydroxytryptamine Receptor 7 (5HT7) (AID 2283255)
# Protocol: NVS_GPCR_h5HT7 is a biochemical, single-readout assay that uses extracted gene-proteins from CHO in a cell-free assay. Measurements were taken 1 hour after chemical dosing in a 96-well plate.NVS_GPCR_h5HT7 is one of one assay component(s) measured or calculated from the NVS_GPCR_h5HT7 assay. It is designed to make measurements of radioligand binding, a form of binding reporter, as detected with scintillation counting signals by Filter-based radiodetection technology.Data from the assay component NVS_GPCR_h5HT7 was analyzed into 1 assay endpoint. This assay endpoint, NVS_GPCR_h5HT7, was analyzed in the positive analysis fitting direction relative to DMSO as the negative control and baseline of activity. Using a type of binding reporter, loss-of-signal activity can be used to understand changes in the binding as they relate to the gene HTR7. Furthermore, this assay endpoint can be referred to as a primary readout, because the performed assay has only produced 1 assay endpoint. To generalize the intended target to other relatable targets, this assay endpoint is annotated to the gpcr intended target family, where the subfamily is rhodopsin-like receptor.
# Binding assays used specific radioligands (tritiated, iodinated) with non-radioactive competitive displacement ligands in agonist or antagonist protocols (as indicated) and various reference compounds and inhibitors to titrate specific binding to receptors and transporters. Most enzyme assays (CYPs, kinases, phosphatases, proteases, HDACs) used recombinant protein and specific substrates (fluorescence mostly, some colorimetric and radioactive) and inhibitors, followed by a biochemical separation of substrate and product. All assays for the biochemical HTS were initially run in duplicate at a single concentration (10 uM for CYP450 assays and 25 uM for all others). […] Each assay was run with positive and negative controls, and concurrent controls on every plate. The follow-up (secondary) screen tested active chemical-pairs in concentration series, as well as a few additional assays not tested in the primary screen, some selected negative inactives, and several cases re-run in the concentration series for confirmatory purposes.
# Chain of human Serotonin, 5-Hydroxytryptamine Receptor 7 (5HT7), HTR7 (gene 3363) (P34969 whole entry, looked up): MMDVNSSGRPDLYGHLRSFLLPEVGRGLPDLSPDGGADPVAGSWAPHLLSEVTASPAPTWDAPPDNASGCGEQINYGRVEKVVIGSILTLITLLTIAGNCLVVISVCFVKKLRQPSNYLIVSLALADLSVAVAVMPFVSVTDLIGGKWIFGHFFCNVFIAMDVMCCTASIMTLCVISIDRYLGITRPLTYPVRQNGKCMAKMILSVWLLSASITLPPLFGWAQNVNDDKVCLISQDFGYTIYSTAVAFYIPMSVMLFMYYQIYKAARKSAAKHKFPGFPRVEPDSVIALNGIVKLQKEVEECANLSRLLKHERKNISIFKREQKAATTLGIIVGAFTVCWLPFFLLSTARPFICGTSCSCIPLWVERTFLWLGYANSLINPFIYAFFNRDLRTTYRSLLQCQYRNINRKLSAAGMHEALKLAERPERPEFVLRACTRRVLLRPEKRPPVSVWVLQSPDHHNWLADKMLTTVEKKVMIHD
SMILES,AC50,outcome
COc1cccc(-c2ccc(/C=C\CN3CCCCCC3)cc2Cl)c1,17.5 µM (active),–
CNS(=O)(=O)c1cc(C(=O)N2CCC(CCN3C4CCC3CC(n3c(C)nc5ccccc53)C4)(c3cccc(F)c3)CC2)c(Cl)cc1F (stereo not given),4.35 µM (active),–
Nc1ccc(Nc2ccccc2)cc1,7.22 µM (active),–
CCCCCCc1ccc(O)cc1O,25 µM (active),–
O=c1[nH]c2ccc(S(=O)CCN3CCC(Cc4ccc(F)cc4)CC3)cc2o1 (stereo not given),0.534 µM (active),–
CCCN(C1CCN(C(=O)C2CCNCC2)CC1)[C@@H]1CCc2ccc(OC)cc2C1,9.11 µM (active),–
CCC(C)(C)C(=O)O[C@H]1C[C@@H](C)C=C2C=C[C@H](C)[C@H](CC[C@@H]3C[C@@H](O)CC(=O)O3)[C@H]21,11.8 µM (active),–
CCc1cc(SCc2sc(-c3ccc(C(F)(F)F)cc3)nc2CN2CCN(c3ccc(OC)cc3)CC2)ccc1OCC(=O)O,4.32 µM (active),–
Cc1[nH]cnc1C[C@H]1CCc2c(C)c3ccccc3n2C1=O,3.82 µM (active),–
CC(=O)OCCC(C)C,–,inactive
Oc1ccc2c(c1)-c1ccccc1C2,–,inactive
CCOC(=O)c1ccc(C2CCC(NC[C@H](O)COc3ccc(O)c(NS(C)(=O)=O)c3)CC2)cc1 (stereo not given in full),6.12 µM (active),–
CCOC(=O)COc1ccc2c(c1)CC(NCC(O)c1cccc(Cl)c1)CC2 (stereo not given),22.9 µM (active),–
CC[C@H]1CC[C@H](NCc2cc3c(cc2OC)[C@H]2C[C@H]2C(=O)N3C)[C@H](c2ccccc2)N1,20.4 µM (active),–
CCOc1cccc(-n2cc(C(=O)N3CCN(c4cc(C(=O)O)c5ccccc5c4)CC3)nc2-c2ccc(C)cc2)c1,23.8 µM (active),–
